Bioassay records as filed in PubChem.
Shown are actives, neighbours in structure and some others; about 2.2% of the full set was active somewhere.
TROY signal inh: inhibitors of TROY-driven NF-kB signaling, primary screen, Q293 LMP1-TROYcd cells, NF-kB luciferase, uHTS; 0.98% of 360,000 active; Q293 LMP1-TROYcd NF-kB luciferase reporter, 4 h; inhibition, % at 10 µM;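 active = compounds whose plate-normalised and pattern-corrected inhibition of the luciferase reporter signal at the single screening dose is 50% or more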
HSP90 inh: HSP90 inhibitors, primary screen, cell lysate, luminescence | Rabbit reticulocyte lysate, luciferase refolding luminescence, 3 h | AID 1789, 2009 | inhibition, % at 5.6 µM | 0.91% of 290,000 active | Heat shock protein HSP 90 (rabbit reticulocyte lysate; luciferase refolding);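 active = inhibition above the screen-wide mean plus 3 SD, computed separately per campaign, cut at about 16% in these data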;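 note: 0% = DMSO wells and 100% = 60 µM geldanamycin wells; inhibitors lower the luminescence because luciferase stays unfolded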
TWEAK Fn14 block: inhibitors of TWEAK-Fn14 signaling, primary screen, luciferase reporter cells, uHTS. TWEAK-stimulated Fn14 reporter cells, luciferase luminescence, 8 h. inhibition, % at 10 µM. 2% of 360,000 active. AID 1159606, 2016; in the data active = inhibition above about 50%
LGR2 inh: inhibitors of bursicon-induced LGR2 CRE-luciferase signal, primary screen, cell-based, HEK293, CRE-luciferase reporter, bursicon stimulation | bursicon-stimulated, 4 h | inhibition, % at 9.99 µM | 0.35% of 380,000 active | AID 720647, 2013;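 active = drop in luminescence signal, shown as inhibition above about 50% in the replicate tests, limit read from the data, passing the limit was not always enough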;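 note: agonist challenge used bursicon conditioned medium at about half maximal strength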
* hit, by the source's call; · = not tested or not shown; ! = repeats disagree.

SMILES	TROY signal inh	HSP90 inh	TWEAK Fn14 block	LGR2 inh
Cc1ccc(S(=O)(=O)c2nc(Nc3nccs3)sc2Cl)cc1	52*	2	-30	·
O=C1c2ccccc2C(=O)C1c1ccc2ccccc2n1	49	0	95*	·
COc1cccc(-c2ccc3c(c2)[C@@H]2[C@@H](CCN2C(=O)c2ccc(F)cc2)[C@@H](CO)N3)c1	·	·	·	-5
Cc1ccc(S(=O)(=O)N(C)C[C@H]2Oc3c(NC(=O)Nc4ccc5c(c4)OCO5)cccc3C(=O)N([C@H](C)CO)C[C@@H]2C)cc1	·	·	·	11
C[C@@H]1CN([C@@H](C)CO)C(=O)c2cc(NC(=O)CCN3CCOCC3)ccc2O[C@H]1CN(C)S(=O)(=O)c1ccc(Cl)cc1	·	·	·	-19
CO[C@H]1CN(C)C(=O)c2ccc(NS(=O)(=O)c3ccc(C)cc3)cc2OC[C@H](C)N(C(=O)NC(C)C)C[C@H]1C	·	·	·	-10
O=C(c1cccs1)c1ccccc1Cc1cccs1	-24	·	92*	-20
CC1(C)CC(=O)C=C(c2ccc(-c3cnc4ccccc4c3)cc2)C1=O	92*	·	85*	63*
N#Cc1ccccc1COc1ccc(/C=C/C(=O)O)cc1	29	12	74*	-15
O=C(Nc1cccc2ccccc12)NC1Cc2ccccc2C1	57*	-8	89*	-22
O=C(CN1CCOCC1)N1CCCCN2[C@H](CO)[C@H](c3ccc(C#Cc4ccccc4)cc3)[C@@H]2C1	·	·	·	1
O=C(C[C@H]1CC[C@@H](NC(=O)Nc2cc(F)ccc2F)[C@H](CO)O1)NCc1ccncn1	·	·	·	-8
COc1ccc(Cl)cc1NC(=O)c1cccc([N+](=O)[O-])c1O	56*	·	16	-21
CO[C@H]1CN(C)C(=O)c2cc(NS(=O)(=O)c3cn(C)cn3)ccc2OC[C@@H](C)N(Cc2cccc(F)c2)C[C@@H]1C	·	·	·	9
O=C(NC1CCCCC1)C1CCCN1S(=O)(=O)c1ccc(F)cc1 (stereo unspecified)	78*	-1	16	-4
COc1ccc(CN(C)C[C@H]2OCCCC[C@H](C)Oc3ccc(NC(=O)Nc4ccccc4)cc3C(=O)N([C@H](C)CO)C[C@H]2C)cc1	·	·	·	5
COc1cccc(C(=O)CC(=O)C(=O)Nc2cc(OC)ccc2OC)c1	-19	-6	21	-9
CC(C)=CCc1c(O)cc2c(c1O)C(=O)CC(c1ccccc1)O2 (stereo unspecified)	10	·	47	·
O=C(Nc1ccc(Cl)cc1Cl)NC1CCN(S(=O)(=O)c2ccc(F)cc2)CC1	52*	-3	-16	-3
CCOC(=O)Cc1ccc(Nc2nc(NCc3ccccc3)nc3ccsc23)cc1	57*	·	93*	-4
CN1CCN(C(=O)/C(=C/c2cccc([N+](=O)[O-])c2)NC(=O)c2ccccc2)CC1	21	-1	55*	-13
CCCN(C)C[C@H]1Oc2ncc(-c3ccccc3F)cc2C(=O)N([C@@H](C)CO)C[C@@H]1C	·	·	·	-14
CCNc1ccc(C(=O)N/N=C/c2c(C)nn(-c3ccccc3)c2N2CCCC2)cc1[N+](=O)[O-]	8	-4	31	7
COc1ccccc1-c1cnc2c(c1)C(=O)N([C@H](C)CO)C[C@@H](C)[C@@H](CN(C)C(=O)c1cccnc1)O2	·	·	·	-1
Cc1cccc(-n2c(C)cc(C=C3C(=O)c4ccccc4C3=O)c2C)c1	80*	0	92*	19
SMILES	TROY signal inh	HSP90 inh	TWEAK Fn14 block	LGR2 inh
Nc1ccc(C23CC4CC(CC(CO)(C4)C2)C3)cc1	28	0	16	·
COC(=O)c1c(C)[nH]c(C(C)=O)c1C	-22	4	14	12
CCn1c(=O)c2cc(C(=O)N(C)c3cc(C)ccc3OC)sc2c2ccccc21	3	2	-26	0
COc1ccc2nc3n(c(=O)c2c1)-c1ncccc1C(=O)NC3CC(C)C (stereo unspecified)	2	·	76*	11
Cc1cn([C@@H](CCCCNC(=O)OC(C)(C)C)C(=O)NCCCCCCCCCCC(=O)N2CCN(C(=O)OC(C)(C)C)CC2)nn1	70*	·	88*	·
COc1cccc(CN(C)C(=O)CNC(=O)c2ccc(-c3ccccc3)cc2)c1OC	36	0	51*	5
C[C@@H]1CN([C@H](C)CO)S(=O)(=O)c2ccc(C#CCN(C)C)cc2O[C@H]1CN(C)Cc1ccc2c(c1)OCO2	·	·	·	2
CCN(CC)CCn1c(=S)[nH]c2cc(Cl)ccc2c1=O	-14	1	-4	-12
O=C(O)c1ccc(NC(=O)c2ccc(Cl)cc2)c(NC(=O)c2ccc(Cl)cc2)c1	-5	-7	-16	-5
CN(C)c1ccc(CC(=O)N2CCCC(c3cc(C(=O)Nc4ccc(C(C)(C)C)cc4)no3)C2)cc1 (stereo unspecified)	38	·	79*	17
CCOC(=O)c1sc(NC(=O)Nc2ccccc2)cc1C	32	-3	37	·
O=C1/C(=C\c2ccc(O)c(O)c2)C(c2ccccc2)=NN1c1ccccc1	43	5	8	19
C[C@@H]1CN([C@@H](C)CO)S(=O)(=O)c2ccc(C#Cc3ccccc3)cc2O[C@@H]1CN(C)S(=O)(=O)c1cn(C)cn1	·	·	·	-40
C=CS(=O)(=O)c1ccc(Oc2ccc(S(=O)(=O)C=C)cc2)cc1	63*	14	102*	102*
C[C@@H]1CN([C@@H](C)CO)C(=O)c2cc(NS(=O)(=O)c3ccc(F)cc3)ccc2O[C@H]1CN(C)S(=O)(=O)c1cccs1	·	·	·	3
C=C(C)[C@@H]1C2=CC(C(=O)OC)=C(C[C@H](C(=C)C)[C@H]3O[C@H]3C3=C[C@H]1OC3=O)O2	2	·	72*	·
N#Cc1c(SCc2ccc(Cl)cc2)sc(C(=O)c2ccccc2)c1N	-1	-4	89*	·
O=C(C[C@@H]1CC[C@@H]2[C@H](COC[C@H](O)CN2C(=O)c2cccnc2)O1)NCc1ccccc1	·	·	·	-5
COc1ccc2c(c1)c(CC(=O)Nc1nnc(C3CC3)s1)c(C)n2C(=O)c1ccc(Cl)cc1	53*	13	58*	24
COc1cc(OC)cc(C(=O)N2CCC(N3CCN(c4ccccc4OC)CC3)CC2)c1	52*	-1	53*	2
COc1cccc(C=Nc2ccc3c(c2)OCCO3)c1O	68*	12	80*	·
C[C@H](CO)N1C[C@H](C)[C@@H](CN(C)S(=O)(=O)c2ccc(F)cc2)OCCCC[C@H](C)Oc2ccc(NS(=O)(=O)c3ccc(F)cc3)cc2C1=O	·	·	·	11
CO[C@@H](CN(C)S(=O)(=O)c1cn(C)cn1)[C@H](C)CN(C(=O)Nc1ccc(F)cc1)[C@H](C)CO	·	·	·	4
O=[N+]([O-])c1cccc(C=NNC(=S)NC23CC4CC(CC(C4)C2)C3)c1	60*	·	11	-59
CSc1ncccc1C(=O)OCC(=O)c1cc(C)n(C)c1C	-72	·	1	·
CCC(C)N1C(=O)S/C(=C/c2ccc(N3CCOCC3)cc2C)C1=O (stereo unspecified)	33	4	51*	-69
Cc1ccc(NC(=S)NC(=O)c2ccc(F)cc2)cc1S(=O)(=O)Nc1cccc(Cl)c1	50*	5	68*	-18
Cc1cccc(-c2nc(=S)c3c(n2Cc2ccco2)CCCC3)c1	11	1	50*	-16
C[C@@H]1CN([C@H](C)CO)C(=O)c2cc(C#Cc3cccc(F)c3)cnc2O[C@H]1CN(C)C(=O)C1CCC1	·	·	·	0
